Drawing on PubChem BioAssay, this text covers growth inhibition, inhibition and outcome for 20 molecules.

Assay [1] is described as follows: antimalarial activity against Dd2 strain (AID 2302;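 active = growth inhibition above 50% at the single 2 µM test dose, taken to imply half-maximal potency below 2 µM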;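 note: 0% = DMSO untreated growth and 100% = chloroquine plus artemisinin killed control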). The following applies: P. falciparum Dd2 in RBCs, LDH growth readout, 72 h; at 2 µM; active compounds read high.
The nature of assay [2]: human hepatoma cell viability loss – ATP luminescence, cytotoxicity control for P. falciparum antimalarial project, primary screen (AID 2303;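 active = inhibition above 50%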;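 note: 0% = DMSO wells and 100% = digitonin-killed cells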). The following applies: HepG2 viability, 24-48 h, at 10 µM, active compounds read high.
The target of assay [3] is L-lactate dehydrogenase (Plasmodium falciparum (isolate CDC / Honduras)) (UniProt Q27743). The assay can be described thus: PfLDH activity inhibition – cell lysate, 3D7 strain, counter-screen for P. falciparum growth inhibition project (AID 2304).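 Note: 0% = vehicle and 100% = reference inhibitor.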 To be noted: P. falciparum 3D7 crude extract, LDH APAD/NBT absorbance; at 2 µM; active compounds read high. (In general: Counterscreens check selectivity or assay interference.)

The nature of assay [4]: inhibition of 3D7 malaria parasite growth – strain 3D7 (AID 2306).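 Note: 0% = DMSO wells and 100% = chloroquine plus artemisinin control wells.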 The following applies: P. falciparum 3D7 erythrocytic growth, LDH absorbance, 72 h; at 2 µM; active compounds read high.
The target of assay [5] is Calcium-dependent protein kinase 1 (Plasmodium falciparum (isolate 3D7)) (UniProt P62344). Briefly: PfCDPK1 kinase inhibitors, biochemical, TCAMS library (AID 1159585; cut-off not given, nearly all actives have IC50 up to about 0.98 µM;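 note: inhibitors leave more ATP so luminescence rises with inhibition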). The following applies: recombinant PfCDPK1, Kinase-Glo ATP depletion luminescence. On the technique in general: Kinase-Glo measures the ATP left after a reaction by luminescence.
Assay [6] has as its target Plasmodium falciparum protein kinase 6 (PK6, PF3D7_1337100) (UniProt Q8IDW1). The assay can be described thus: PfPK6 kinase inhibitors, biochemical, TCAMS library (AID 1159586). The following applies: recombinant PfPK6, Kinase-Glo ATP depletion luminescence.
In assay [7] the target is Protein kinase 7 (PK7), Plasmodium falciparum 3D7 (PF3D7_0213400) (UniProt Q7YTF7). The assay can be described thus: inhibition of Plasmodium PK7 catalytic activity – biochemical, TCAMS antimalarial set, Kinase-Glo luminescence (AID 1159587). To be noted: recombinant PfPK7, Kinase-Glo ATP depletion luminescence.
In assay [8] the target is Calcium-dependent protein kinase 4 (Plasmodium falciparum (isolate 3D7)) (UniProt Q8IBS5). Briefly: PfCDPK4 kinase inhibitors, biochemical, TCAMS library (AID 1159588; cut-off not given, nearly all actives have IC50 up to about 0.91 µM). To be noted: recombinant PfCDPK4, Kinase-Glo ATP depletion luminescence.

What is called inhibition is the drop in the measured response relative to a control, in per cent.

SMILES strings stand for the structures. A number with no mark means an inactive call. For some of these results: Results with a measured potency or affinity are listed apart. Active and inactive are the calls of the source. Unless noted, the rule behind the calls is not given here.

Calcium-dependent protein kinase 4 (Plasmodium falciparum (isolate 3D7)), sequence (Q8IBS5 whole entry, looked up): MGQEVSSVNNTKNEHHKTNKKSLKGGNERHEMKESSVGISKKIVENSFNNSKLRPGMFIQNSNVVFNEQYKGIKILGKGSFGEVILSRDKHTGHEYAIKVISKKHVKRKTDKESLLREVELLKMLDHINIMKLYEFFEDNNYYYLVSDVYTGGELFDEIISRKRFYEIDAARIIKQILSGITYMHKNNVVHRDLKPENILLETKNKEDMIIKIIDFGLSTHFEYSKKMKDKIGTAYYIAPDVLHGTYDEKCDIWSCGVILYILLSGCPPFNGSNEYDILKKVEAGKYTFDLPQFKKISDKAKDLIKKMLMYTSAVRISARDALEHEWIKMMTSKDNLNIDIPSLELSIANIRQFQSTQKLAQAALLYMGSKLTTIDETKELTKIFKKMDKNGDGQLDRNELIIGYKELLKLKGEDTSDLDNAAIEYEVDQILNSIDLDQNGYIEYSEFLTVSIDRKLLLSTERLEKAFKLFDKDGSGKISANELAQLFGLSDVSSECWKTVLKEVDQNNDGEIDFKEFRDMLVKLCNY
Plasmodium falciparum protein kinase 6 (PK6, PF3D7_1337100), sequence (Q8IDW1 1-305): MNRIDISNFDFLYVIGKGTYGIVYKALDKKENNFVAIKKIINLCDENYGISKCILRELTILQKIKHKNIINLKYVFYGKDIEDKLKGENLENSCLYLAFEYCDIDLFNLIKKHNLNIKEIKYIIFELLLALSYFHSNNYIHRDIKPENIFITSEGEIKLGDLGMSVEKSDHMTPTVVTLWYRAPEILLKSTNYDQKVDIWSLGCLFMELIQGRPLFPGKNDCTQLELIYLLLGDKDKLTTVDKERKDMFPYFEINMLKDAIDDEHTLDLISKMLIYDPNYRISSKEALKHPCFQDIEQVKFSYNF
L-lactate dehydrogenase (Plasmodium falciparum (isolate CDC / Honduras)), sequence (Q27743 whole entry, looked up): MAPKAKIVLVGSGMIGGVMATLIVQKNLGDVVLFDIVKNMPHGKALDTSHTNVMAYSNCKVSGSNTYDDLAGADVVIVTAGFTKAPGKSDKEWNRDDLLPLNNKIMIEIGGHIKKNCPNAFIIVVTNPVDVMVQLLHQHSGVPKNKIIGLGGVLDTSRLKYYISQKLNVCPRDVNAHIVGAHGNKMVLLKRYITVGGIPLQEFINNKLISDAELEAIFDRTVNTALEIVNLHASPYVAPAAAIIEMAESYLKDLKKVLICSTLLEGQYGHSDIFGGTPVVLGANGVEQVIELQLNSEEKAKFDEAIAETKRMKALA
Protein kinase 7 (PK7), Plasmodium falciparum 3D7 (PF3D7_0213400), sequence (Q7YTF7 1-343): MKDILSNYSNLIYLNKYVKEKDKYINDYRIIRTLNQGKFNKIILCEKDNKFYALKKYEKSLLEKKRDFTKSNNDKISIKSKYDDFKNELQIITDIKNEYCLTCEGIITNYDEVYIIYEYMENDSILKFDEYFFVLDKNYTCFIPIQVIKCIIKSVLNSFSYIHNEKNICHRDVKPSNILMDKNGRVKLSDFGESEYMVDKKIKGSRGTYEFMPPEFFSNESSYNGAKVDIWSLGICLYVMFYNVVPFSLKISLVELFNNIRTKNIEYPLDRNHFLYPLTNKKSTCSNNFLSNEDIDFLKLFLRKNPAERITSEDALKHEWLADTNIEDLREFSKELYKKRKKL
Calcium-dependent protein kinase 1 (Plasmodium falciparum (isolate 3D7)), sequence (P62344 whole entry, looked up): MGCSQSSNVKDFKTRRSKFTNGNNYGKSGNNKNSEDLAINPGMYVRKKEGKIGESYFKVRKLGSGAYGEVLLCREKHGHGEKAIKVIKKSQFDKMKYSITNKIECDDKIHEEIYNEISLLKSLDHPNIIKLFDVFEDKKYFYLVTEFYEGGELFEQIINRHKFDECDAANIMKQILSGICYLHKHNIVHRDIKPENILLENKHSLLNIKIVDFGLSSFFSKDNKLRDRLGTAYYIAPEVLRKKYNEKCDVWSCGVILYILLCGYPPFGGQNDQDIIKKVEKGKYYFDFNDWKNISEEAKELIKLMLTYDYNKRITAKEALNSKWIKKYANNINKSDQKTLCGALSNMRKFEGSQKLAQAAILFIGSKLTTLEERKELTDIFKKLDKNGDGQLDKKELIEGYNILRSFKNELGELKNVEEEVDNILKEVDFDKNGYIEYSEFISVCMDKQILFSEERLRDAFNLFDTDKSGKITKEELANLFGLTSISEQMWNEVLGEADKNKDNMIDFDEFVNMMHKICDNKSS

With `N#CCCN1CCN(Cc2cccc(-c3ccc(-c4nc5ccc(C(F)(F)F)cc5[nH]4)cc3)c2)CC1`, the growth inhibition is 63% (active) in assay [1] and 101% (active) in assay [4]. The inhibition was 23% in assay [2] and 4% in assay [3]. Further, the result in assay [5], in assay [6], in assay [7] and in assay [8] was inactive.
For the molecule `CC(C)CC(=O)N1CCNC[C@@H]1C(=O)NCc1ccc(Cl)c(Cl)c1`, the growth inhibition in assay [1] was 16%; in assay [4], 99% (active). In addition, the inhibition in assay [2] and in assay [3] was -3% throughout. Moreover, the outcome in assay [5], in assay [6], in assay [7] and in assay [8] was inactive.
`Cc1ccc(-c2cc(C(=O)Nc3ccc(S(=O)(=O)N4CC(C)OC(C)C4)cc3)[nH]n2)c(O)c1` (stereo not given): the growth inhibition in assay [1] is 98% (active); in assay [4], 91% (active). The inhibition in assay [2] was 16%; in assay [3] it was -1%. Moreover, the result in assay [5], in assay [6], in assay [7] and in assay [8] was inactive.
Take `CNc1cc(-c2ccc3ccnc(N)c3c2)nc(N)n1`: the figures for the growth inhibition in assay [1] and in assay [4] were 81% (active) and 100% (active), respectively. Further, the inhibition in assay [2] is 23%; in assay [3], -2%. In addition, the result in assay [5], in assay [6], in assay [7] and in assay [8] was inactive.
`CC[C@H](C)CNC(=O)c1cncc(-c2cccc(CN3CCC(N4CCCC4)CC3)c2)c1`: the growth inhibition was 5% in assay [1] and 97% (active) in assay [4]. For the same molecule, the inhibition in assay [2] is -1%; in assay [3] it was 6%. Also, the result in assay [5], in assay [6], in assay [7] and in assay [8] was inactive.
Consider `Oc1ccc2ccccc2c1CNCCC1CCCCC1`, for which the growth inhibition in assay [1] and in assay [4] was 99% (active) throughout. Moreover, the inhibition was 16% in assay [2] and 5% in assay [3]. Further, the result in assay [5], in assay [6], in assay [7] and in assay [8] was inactive.
Consider `Nc1nccc(-c2ccc3c(-c4cccc(F)c4)cnc(N)c3c2)n1`, for which the values for the growth inhibition in assay [1] and in assay [4] were 44% and 93% (active), respectively. Besides, the inhibition was 41% in assay [2] and 5% in assay [3]. Moreover, the result in assay [5], in assay [6], in assay [7] and in assay [8] was inactive.
As for `CC(C)(C)c1ccccc1OC(=O)c1ccccc1`, the growth inhibition in assay [1] was 2%; in assay [4], 95% (active). In addition, the results for the inhibition in assay [2] and in assay [3] were -4% and 0%, respectively. The result in assay [5], in assay [6], in assay [7] and in assay [8] was inactive.
Regarding `O=C(Nc1cccc(-c2nn3ncccc3c2-c2ccnc(Nc3cccnc3)n2)c1)c1c(F)cccc1F`, the results for the growth inhibition in assay [1] and in assay [4] were 70% (active) and 96% (active), respectively. For the same molecule, the inhibition was 5% in assay [2] and -2% in assay [3]. In addition, the outcome in assay [5], in assay [6], in assay [7] and in assay [8] was inactive.
For `Cc1ccc(-c2cnc(N)c3cc(-c4ccnc(N)n4)ccc23)cc1`, the growth inhibition was 94% (active) in assay [1] and 99% (active) in assay [4]. In addition, the inhibition is 41% in assay [2] and -5% in assay [3]. Moreover, the result in assay [5], in assay [6], in assay [7] and in assay [8] was inactive.
Take `Cc1cc(N2CCCC2)nc(Nc2ccc(NC(=O)c3ccc4c(c3)OCO4)cc2)n1`: the growth inhibition is 67% (active) in assay [1] and 101% (active) in assay [4]. Besides, the inhibition is 26% in assay [2] and -4% in assay [3]. Moreover, the result in assay [5], in assay [6], in assay [7] and in assay [8] was inactive.
As for `CCN(CC)CCCC(C)Nc1c2ccccc2nc2ccc3ccccc3c12` (stereo not given), the growth inhibition is 89% (active) in assay [1] and 100% (active) in assay [4]. The values for the inhibition in assay [2] and in assay [3] were 24% and 1%, respectively. Moreover, the result in assay [5], in assay [6], in assay [7] and in assay [8] was inactive.
In the case of `N#Cc1ccc(CN2CCC(Oc3ccc(NC(=O)c4cccs4)cc3Cl)C2)cc1` (stereo not given), the results for the growth inhibition in assay [1] and in assay [4] were 95% (active) and 96% (active), respectively. The results for the inhibition in assay [2] and in assay [3] were 31% and -2%, respectively. The outcome in assay [5], in assay [6], in assay [7] and in assay [8] was inactive.
`COc1ccc2nc(-c3cccc(C)n3)nc(Nc3ccncc3)c2c1`: the results for the growth inhibition in assay [1] and in assay [4] were 42% and 101% (active), respectively. In addition, the figures for the inhibition in assay [2] and in assay [3] were -1% and -3%, respectively. For the same molecule, the result in assay [5], in assay [6], in assay [7] and in assay [8] was inactive.
For `Cc1noc(C)c1S(=O)(=O)N(C)Cc1ccc(-c2ccc(Cl)cc2)o1`, the growth inhibition in assay [1] and in assay [4] was 100% (active) throughout. Further, the inhibition is 10% in assay [2] and -3% in assay [3]. The outcome in assay [5], in assay [6], in assay [7] and in assay [8] was inactive.
`Cc1cccc(NC(=S)NC2CCN(CCCCCNC(=O)/C=C/c3ccc(Cl)c(Cl)c3)CC2)c1`: the figures for the growth inhibition in assay [1] and in assay [4] were 19% and 97% (active), respectively. Besides, the inhibition in assay [2] is 14%; in assay [3], 4%. The outcome in assay [5], in assay [6], in assay [7] and in assay [8] was inactive.
Regarding `C=CCNS(=O)(=O)c1ccc(NC(=O)C(C)Oc2ccc([N+](=O)[O-])cc2)cc1` (stereo not given), the growth inhibition in assay [1] was 100% (active); in assay [4], 101% (active). The inhibition in assay [2] is 14%; in assay [3], -3%. Further, the result in assay [5], in assay [6], in assay [7] and in assay [8] was inactive.
Regarding `Cc1cc2nc(-c3cc(Br)ccc3O)c(-c3cc(Br)ccc3O)nc2cc1C`, the growth inhibition in assay [1] was 12%; in assay [4], 96% (active). Also, the inhibition was 2% in assay [2] and -1% in assay [3]. Besides, the result in assay [5], in assay [6], in assay [7] and in assay [8] was inactive.
Consider `O=C(Nc1cc(Cl)cc(Cl)c1)c1cc(Cl)c(=O)n(Cc2cccc(Cl)c2)c1`, for which the figures for the growth inhibition in assay [1] and in assay [4] were 62% (active) and 100% (active), respectively. For the same molecule, the inhibition in assay [2] is 8%; in assay [3], 2%. For the same molecule, the result in assay [5], in assay [6], in assay [7] and in assay [8] was inactive.
`COc1cc(Cc2cnc(N)nc2N)cc(OC)c1OCCCCCN1C(=O)c2ccccc2C1=O`: the results for the growth inhibition in assay [1] and in assay [4] were 4% and 97% (active), respectively. The inhibition in assay [2] was 5%; in assay [3], 3%. Besides, the outcome in assay [5], in assay [6], in assay [7] and in assay [8] was inactive.
